Test results as given in PubChem BioAssay AID1159580 (chemical genetic matrix, 2015).
Among all 5,500 compounds or so, about 2,000 (36%) were called active. Not shown: some 18% with an inconclusive outcome. No stated cut-off is given here; in the data, active means normalized growth mostly below about 0.91 (no sharp cut-off); inconclusive means no clear call, values can overlap the other calls; inactive means mostly above about 0.92. Some of the results follow.

Assay: chemical genetic growth profiling, strain panel (AID 1159580);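 further: tested at 20 µM; growth read once vehicle control cultures reached saturation at 30 °C; 1 = growth at the plate median or of vehicle wells; lower values mean less growth of the strain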
Conditions: S. cerevisiae deletion strains, growth OD

Measured: normalized growth

C/C=C(\C)C(=O)O[C@@H]1c2c(ccc3ccc(=O)oc23)OC(C)(C)[C@@H]1OC(C)=O
inactive: locus YJR043C, strain POL32, active compounds read low 1.02 | locus YJR066W, strain TOR1, active compounds read low 0.958 | locus YJR075W, strain HOC1, active compounds read low 0.993 | locus YKL009W, strain mrt4, active compounds read low 0.997 | locus YKL068W, active compounds read low 1.01 | locus YKL085W, strain MDH1 (second series), active compounds read low 0.991 | locus YKL085W, strain MDH1, active compounds read low 0.991 | locus YKL160W, strain elf1, active compounds read low 0.939 | locus YKR001C, strain vps1, active compounds read low 1.02 | locus YKR026C, strain gcn3, active compounds read low 0.996 | locus YKR091W, strain srl3, active compounds read low 0.996 | locus YLL001W, strain dnm1, active compounds read low 0.972 | locus YLL026W, active compounds read low 0.992 | locus YLL041C, strain sdh2, active compounds read low 0.998 | locus YLR027C, strain aat2, active compounds read low 0.992 | locus YLR039C, strain RIC1, active compounds read low 0.946 | locus YLR058C, strain SHM2, active compounds read low 0.995 | locus YLR102C, strain apc9, active compounds read low 1.01 | locus YLR113W, strain HOG1, active compounds read low 1.01 | locus YLR221C, strain rsa3, active compounds read low 0.971 | locus YLR258W, strain gsy2, active compounds read low 0.997 | locus YLR262C, strain YPT6, active compounds read low 0.913 | locus YLR268W, strain sec22, active compounds read low 1.02 | locus YLR320W, strain mms22, active compounds read low 0.943 | locus YLR330W, strain CHS5, active compounds read low 1.01 | locus YLR342W, strain FKS1 (second series), active compounds read low 1.01 | locus YLR342W, strain FKS1, active compounds read low 0.998 | locus YLR357W, strain rsc2, active compounds read low 1.04 | locus YLR370C, strain arc18, active compounds read low 0.996 | locus YLR371W, strain rom2, active compounds read low 1.02 | locus YLR384C, strain iki3, active compounds read low 0.988 | locus YLR418C, strain cdc73, active compounds read low 0.97 | locus YML016C, strain PPZ1, active compounds read low 0.995 | locus YML032C, strain rad52, active compounds read low 0.99 | locus YML120C, strain ndi1, active compounds read low 0.993 | locus YML124C, strain tub3, active compounds read low 0.988 | locus YMR058W, strain fet3, active compounds read low 1 | locus YMR078C, strain ctf18, active compounds read low 1 | locus YMR125W, strain sto1, active compounds read low 0.967 | locus YMR129W, active compounds read low 0.992 | locus YMR205C, strain PFK2, active compounds read low 0.919 | locus YMR223W, strain ubp8, active compounds read low 0.979 | locus YMR231W, strain pep5, active compounds read low 0.998 | locus YMR307W, strain GAS1, active compounds read low 0.929 | locus YNL067W, strain RPL9B, active compounds read low 0.997 | locus YNL071W, strain lat1, active compounds read low 0.963 | locus YNL153C, strain GIM3, active compounds read low 1.02 | locus YNL183C, strain NPR1, active compounds read low 0.996 | locus YNL209W, strain ssb2, active compounds read low 1 | locus YNL233W, strain BNI4, active compounds read low 1.02 | locus YNL248C, strain rpa49, active compounds read low 0.956 | locus YNL250W, strain rad50, active compounds read low 1.02 | locus YNL271C, strain bni1, active compounds read low 1 | locus YNL298W, strain CLA4, active compounds read low 1.01 | locus YNL307C, strain MCK1, active compounds read low 1 | locus YNL322C, strain KRE1 (second series), active compounds read low 0.991 | locus YNR049C, strain mso1, active compounds read low 0.992 | locus YNR052C, strain pop2, active compounds read low 0.995 | locus YOL006C, strain TOP1, active compounds read low 1.04 | locus YOL012C, strain htz1 1.21 | locus YOL147C, strain pex11, active compounds read low 0.996 | locus YOR001W, strain rrp6, active compounds read low 1.02 | locus YOR061W, strain CKA2, active compounds read low 0.99 | locus YOR069W, strain VPS5, active compounds read low 0.995 | locus YOR070C, strain gyp1, active compounds read low 0.999 | locus YOR080W, strain dia2, active compounds read low 1.01 | locus YOR083W, strain WHI5, active compounds read low 0.953 | locus YOR106W, strain vam3, active compounds read low 0.977 | locus YOR136W, strain idh2, active compounds read low 1.03 | locus YOR144C, strain elg1, active compounds read low 1.01 | locus YOR184W, strain ser1, active compounds read low 0.959 | locus YOR231W, strain MKK1, active compounds read low 0.991 | locus YOR265W, strain rbl2, active compounds read low 0.991 | locus YOR270C, strain vph1, active compounds read low 0.912 | locus YOR290C, strain snf2, active compounds read low 0.972 | locus YOR316C, strain cot1, active compounds read low 0.999 | locus YPL051W, strain arl3, active compounds read low 0.96 | locus YPL055C, strain LGE1, active compounds read low 1 | locus YPL078C, strain atp4, active compounds read low 0.972 | locus YPL106C, strain sse1, active compounds read low 1.04 | locus YPL240C, strain hsp82, active compounds read low 1 | locus YPL241C, strain CIN2, active compounds read low 0.986 | locus YPL256C, strain CLN2, active compounds read low 0.99 | locus YPR119W, strain clb2, active compounds read low 0.993 | locus YPR141C, strain kar3, active compounds read low 1.01 | locus YPR163C, strain tif3, active compounds read low 0.996 | locus YPR167C, strain met16, active compounds read low 0.99 | strain wtn01, active compounds read low 1.05
active: locus YLR262C, strain YPT6 (second series), active compounds read low 0.846
